# Source: PubChem BioAssay (EPA / NIEHS)
# Active and inactive are the calls of the source. Rule for the calls: active = hit-call score of the fitted dose curve at least 0.9, where 1 is the maximum; inactive = score below 0.9.
# Experiments:
# Settings in all cases: mRNA level, 48 h; actives raise or lower the signal
# [1] = read-out: Lipase C (LIPC), LIPC (gene 3990); experiment: LTEA_HepaRG_LIPC: Life Technologies and Expression Analysis (LTEA) Assay for Lipase C (LIPC) using HepaRG (AID 2283514)
# Method in brief: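 HepaRG, 48 h exposure, 8-pt half-log series from 100 uM in 0.5% DMSO, duplicates. Readout: LIPC mRNA by Fluidigm qRT-PCR, housekeeping-normalized (ACTB/GAPDH/POLR2A). Gain or loss fitted bidirectionally against DMSO baseline.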
# [2] = read-out: Lipoprotein lipase (LPL), LPL (gene 4023); experiment: LTEA_HepaRG_LPL: Life Technologies and Expression Analysis (LTEA) Assay for Lipoprotein lipase (LPL) using HepaRG (AID 2283515)
# Method in brief: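 HepaRG, 48 h exposure, 8-pt half-log dilutions from 100 uM, 0.5% DMSO vehicle, duplicates; qRT-PCR (Fluidigm array) of LPL mRNA vs housekeeping genes; bidirectional curve fit relative to DMSO baseline.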
# [3] = read-out: MicroRNA 122 (MIR122), gene 406906; experiment: LTEA_HepaRG_MIR122: Life Technologies and Expression Analysis (LTEA) Assay for MicroRNA 122 (MIR122) using HepaRG (AID 2283516); note: the transcript read is the microRNA miR-122
# Method in brief: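 qRT-PCR read-out (TaqMan, Fluidigm array), normalized to three housekeeping genes; HepaRG cells dosed 48 h at 8 concentrations up to 100 uM in 0.5% DMSO, duplicate; gain or loss fitted against DMSO baseline.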
# [4] = read-out: matrix metalloproteinase-10 (MMP10), MMP10 (gene 4319); experiment: LTEA_HepaRG_MMP10: Life Technologies and Expression Analysis (LTEA) Assay for matrix metalloproteinase-10 (MMP10) using HepaRG (AID 2283517)
# Method in brief: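 Transcript levels come from Fluidigm qRT-PCR normalized to three housekeeping genes, with curves fitted bidirectionally against 0.5% DMSO. Human HepaRG cells were dosed for 48 hours at concentrations up to 100 uM.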
# MYC, MYC (gene 4609) = experiment: LTEA_HepaRG_MYC: Life Technologies and Expression Analysis (LTEA) Assay for MYC using HepaRG (AID 2283518)
# Method in brief: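 Differentiated HepaRG cells exposed 48 h in serum-free induction medium to 8 concentrations (top 100 uM, half-log steps; 0.5% DMSO), duplicate. MYC mRNA measured by Fluidigm qRT-PCR, normalized to ACTB, GAPDH, POLR2A; bidirectional fit versus DMSO.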
# [5] = read-out: matrix metalloproteinase-3 (MMP3), MMP3 (gene 4314); experiment: LTEA_HepaRG_MMP3: Life Technologies and Expression Analysis (LTEA) Assay for matrix metalloproteinase-3 (MMP3) using HepaRG (AID 2283519)
# Method in brief: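 qRT-PCR read-out of MMP3 mRNA (normalised to three housekeeping genes) in HepaRG liver cells after 48 h chemical exposure; 8-point half-log series, top 100 uM, 0.5% DMSO vehicle. Bidirectional curve fitting against DMSO baseline.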
# [6] = read-out: Phosphatase and tensin (PTEN), PTEN (gene 5728); experiment: LTEA_HepaRG_PTEN: Life Technologies and Expression Analysis (LTEA) Assay for Phosphatase and tensin (PTEN) using HepaRG (AID 2283523)
# Method in brief: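 HepaRG, 48 h exposure, 8-pt half-log series from 100 uM top, 0.5% DMSO vehicle, duplicates. Readout: Fluidigm qRT-PCR of PTEN transcript; housekeeping normalization (ACTB, GAPDH, POLR2A). Gain or loss fitted relative to DMSO baseline.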
# [7] = read-out: solute carrier (SLC22A1), SLC22A1 (gene 6580); experiment: LTEA_HepaRG_SLC22A1: Life Technologies and Expression Analysis (LTEA) Assay for solute carrier (SLC22A1) using HepaRG (AID 2283524)
# Method in brief: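 qRT-PCR readout (TaqMan, Fluidigm arrays) of SLC22A1 transcript, normalized to three housekeeping genes; bidirectional curve fit relative to 0.5% DMSO vehicle. Differentiated human HepaRG cells, 48 h chemical exposure, top concentration 100 uM, half-log steps, eight points.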
# [8] = read-out: Pyruvate Dehydrogenase Kinase 4 (PDK4), PDK4 (gene 5166); experiment: LTEA_HepaRG_PDK4: Life Technologies and Expression Analysis (LTEA) Assay for Pyruvate Dehydrogenase Kinase 4 (PDK4) using HepaRG (AID 2283525)
# Method in brief: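 HepaRG (human liver line), 48 h chemical exposure, 8-pt half-log CRC top 100 uM, 0.5% DMSO vehicle, duplicates. Readout: TaqMan qRT-PCR of PDK4 mRNA, housekeeping-normalized; gain/loss fit relative to DMSO baseline.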
# [9] = read-out: NAD(P)H dehydrogenase [quinone] 1 (NQO1), NQO1 (gene 1728); experiment: LTEA_HepaRG_NQO1: Life Technologies and Expression Analysis (LTEA) Assay for NAD(P)H dehydrogenase [quinone] 1 (NQO1) using HepaRG (AID 2283526)
# Method in brief: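 qRT-PCR read-out (Fluidigm TaqMan), normalized to three housekeeping genes, after 48 h chemical exposure of HepaRG cells. Concentrations: eight points, top 100 uM, half-log steps, 0.5% DMSO vehicle. Gain or loss of signal fitted relative to DMSO.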
# [10] = read-out: succinate dehydrogenase complex iron sulfur subunit B (SDHB), SDHB (gene 6390); experiment: LTEA_HepaRG_SDHB: Life Technologies and Expression Analysis (LTEA) Assay for succinate dehydrogenase complex iron sulfur subunit B (SDHB) using HepaRG (AID 2283528)
# Method in brief: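 HepaRG, 48 h exposure, 8-pt half-log series from 100 uM in 0.5% DMSO, duplicates. Readout: SDHB mRNA by Fluidigm qRT-PCR vs housekeeping genes; bidirectional fit relative to DMSO.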
# [11] = read-out: Signal transducer and activator of transcription 3 (Homo sapiens) (UniProt P40763); experiment: LTEA_HepaRG_STAT3: Life Technologies and Expression Analysis (LTEA) Assay for Signal transducer and activator of transcription (STAT3) using HepaRG (AID 2283529)
# Method in brief: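 HepaRG, 48 h exposure, 8-pt half-log series (top 100 uM), 0.5% DMSO vehicle, duplicates. Readout: STAT3 transcript by Fluidigm qRT-PCR, housekeeping-normalized; bidirectional fit vs DMSO baseline.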
# [12] = read-out: solute carrier (SLCO1B1), SLCO1B1 (gene 10599); experiment: LTEA_HepaRG_SLCO1B1: Life Technologies and Expression Analysis (LTEA) Assay for solute carrier (SLCO1B1) using HepaRG (AID 2283530)
# Method in brief: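 Differentiated human HepaRG cells were exposed for 48 h in serum-free induction medium to eight half-log concentrations, top 100 uM, in 0.5% DMSO. SLCO1B1 mRNA was measured by qRT-PCR, normalized to ACTB, GAPDH and POLR2A, and fitted bidirectionally against DMSO.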
# [13] = read-out: sulfotransferase 2A1 (SULT2A1), SULT2A1 (gene 6822); experiment: LTEA_HepaRG_SULT2A1: Life Technologies and Expression Analysis (LTEA) Assay for sulfotransferase 2A1 (SULT2A1) using HepaRG (AID 2283531)
# Method in brief: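 HepaRG human liver cells, 48 h exposure in serum-free induction medium to 8 half-log concentrations topping at 100 µM (0.5% DMSO), duplicate wells. SULT2A1 mRNA measured by TaqMan qRT-PCR, normalized to ACTB/GAPDH/POLR2A; bidirectional fit against DMSO.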
# [14] = read-out: Transforming Growth Factor (TGFA), TGFA (gene 7039); experiment: LTEA_HepaRG_TGFA: Life Technologies and Expression Analysis (LTEA) Assay for Transforming Growth Factor (TGFA) using HepaRG (AID 2283532)
# Method in brief: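 qRT-PCR read-out of TGFA transcript, normalized to three housekeeping genes, fitted bidirectionally against 0.5% DMSO baseline. Human HepaRG cultures received chemicals for 48 h at eight half-log concentrations, top 100 uM.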
# [15] = read-out: Transforming Growth Factor (TGFB1), TGFB1 (gene 7040); experiment: LTEA_HepaRG_TGFB1: Life Technologies and Expression Analysis (LTEA) Assay for Transforming Growth Factor (TGFB1) Transporter using HepaRG (AID 2283533)
# Method in brief: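 Differentiated HepaRG cells exposed 48 hr in serum-free induction medium to eight half-log concentrations up to 100 uM (0.5% DMSO), duplicate; TGFB1 mRNA by TaqMan qRT-PCR normalised to ACTB, GAPDH, POLR2A; bidirectional fit against DMSO.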
# [16] = read-out: Nuclear factor NF-kappa-B p105 subunit (Homo sapiens) (UniProt P19838); experiment: LTEA_HepaRG_NFKB1: Life Technologies and Expression Analysis (LTEA) Assay for Nuclear Factor Kappa B Subunit 1 (NFKB1) using HepaRG (AID 2283521);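 note: TaqMan qRT-PCR transcript normalised to ACTB GAPDH and POLR2A housekeeping genes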
# Method in brief: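 Differentiated human HepaRG cells were exposed for 48 h in serum-free induction medium to eight concentrations (top 100 uM, half-log steps, 0.5% DMSO), in duplicate. NFKB1 mRNA was measured by TaqMan qRT-PCR, normalized to ACTB/GAPDH/POLR2A, and fitted bidirectionally against DMSO.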
# Signal transducer and activator of transcription 3 (Homo sapiens), sequence (P40763 whole entry, looked up): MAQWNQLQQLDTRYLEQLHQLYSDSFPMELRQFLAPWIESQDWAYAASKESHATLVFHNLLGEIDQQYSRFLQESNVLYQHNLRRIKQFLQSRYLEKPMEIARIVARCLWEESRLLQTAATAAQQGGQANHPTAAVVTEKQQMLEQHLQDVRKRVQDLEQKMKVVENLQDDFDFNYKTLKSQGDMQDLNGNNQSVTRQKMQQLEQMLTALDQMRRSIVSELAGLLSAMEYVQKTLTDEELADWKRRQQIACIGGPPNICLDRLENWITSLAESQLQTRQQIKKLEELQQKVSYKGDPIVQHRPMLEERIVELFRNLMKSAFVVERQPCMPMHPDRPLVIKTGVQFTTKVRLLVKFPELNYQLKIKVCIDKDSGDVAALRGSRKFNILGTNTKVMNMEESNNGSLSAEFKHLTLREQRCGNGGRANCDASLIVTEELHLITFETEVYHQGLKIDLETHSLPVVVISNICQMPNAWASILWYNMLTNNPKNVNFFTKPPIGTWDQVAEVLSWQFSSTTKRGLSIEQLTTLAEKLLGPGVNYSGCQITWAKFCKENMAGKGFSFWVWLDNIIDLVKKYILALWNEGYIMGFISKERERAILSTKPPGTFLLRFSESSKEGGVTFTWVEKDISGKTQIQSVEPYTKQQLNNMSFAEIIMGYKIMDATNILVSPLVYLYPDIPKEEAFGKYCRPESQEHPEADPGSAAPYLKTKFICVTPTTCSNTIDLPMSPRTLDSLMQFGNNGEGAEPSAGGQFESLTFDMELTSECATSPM
# Nuclear factor NF-kappa-B p105 subunit (Homo sapiens), sequence (P19838 whole entry, looked up): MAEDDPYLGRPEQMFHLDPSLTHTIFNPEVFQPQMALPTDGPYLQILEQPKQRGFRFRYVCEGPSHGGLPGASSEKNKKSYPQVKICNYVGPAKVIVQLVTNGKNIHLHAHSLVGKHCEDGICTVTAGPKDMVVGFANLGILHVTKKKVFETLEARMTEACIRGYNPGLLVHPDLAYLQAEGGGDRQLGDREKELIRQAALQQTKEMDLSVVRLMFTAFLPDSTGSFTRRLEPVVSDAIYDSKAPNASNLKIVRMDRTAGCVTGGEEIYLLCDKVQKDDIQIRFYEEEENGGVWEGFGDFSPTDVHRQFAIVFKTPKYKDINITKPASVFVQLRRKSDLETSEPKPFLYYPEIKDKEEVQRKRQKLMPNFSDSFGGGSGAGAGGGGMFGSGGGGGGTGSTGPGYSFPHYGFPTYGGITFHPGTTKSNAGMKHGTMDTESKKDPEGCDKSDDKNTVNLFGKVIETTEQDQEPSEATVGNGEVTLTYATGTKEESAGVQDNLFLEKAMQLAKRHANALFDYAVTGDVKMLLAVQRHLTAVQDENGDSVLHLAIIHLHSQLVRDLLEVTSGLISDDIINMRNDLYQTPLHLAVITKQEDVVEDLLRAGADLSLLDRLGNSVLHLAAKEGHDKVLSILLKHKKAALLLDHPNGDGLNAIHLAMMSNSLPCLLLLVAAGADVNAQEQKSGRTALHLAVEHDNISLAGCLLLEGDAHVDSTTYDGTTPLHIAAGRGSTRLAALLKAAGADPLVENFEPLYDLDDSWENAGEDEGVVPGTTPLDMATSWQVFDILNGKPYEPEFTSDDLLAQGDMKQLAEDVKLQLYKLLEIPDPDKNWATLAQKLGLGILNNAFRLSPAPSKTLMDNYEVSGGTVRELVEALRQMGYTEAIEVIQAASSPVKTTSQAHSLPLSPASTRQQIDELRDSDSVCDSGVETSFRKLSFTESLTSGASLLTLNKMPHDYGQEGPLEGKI
smiles,measurement,setting,value
Oc1ccc(C(c2ccc(O)cc2)C(Cl)(Cl)Cl)cc1,AC50,[1],78.8 µM (active)
same,AC50,[2],85 µM (active)
same,AC50,[3],87.5 µM (active)
same,AC50,[4],78.6 µM (active)
same,AC50,"MYC, MYC (gene 4609)",78 µM (active)
same,AC50,[5],90.5 µM (active)
same,AC50,[6],76.9 µM (active)
same,AC50,[7],92.3 µM (active)
same,outcome,[8],inactive
same,AC50,[9],82.7 µM (active)
same,AC50,[10],80.6 µM (active)
same,AC50,[11],76.8 µM (active)
same,outcome,[12],inactive
same,AC50,[13],84.3 µM (active)
same,AC50,[14],80.7 µM (active)
same,AC50,[15],87.1 µM (active)
CCCCC(CC)COC(=O)c1ccccc1C(=O)O (stereo not drawn),outcome,[1],inactive
same,outcome,[2],inactive
same,outcome,[3],inactive
same,outcome,[4],inactive
same,outcome,"MYC, MYC (gene 4609)",inactive
same,outcome,[5],inactive
same,outcome,[6],inactive
same,outcome,[7],inactive
same,AC50,[8],79.9 µM (active)
same,outcome,[9],inactive
same,outcome,[10],inactive
same,outcome,[11],inactive
same,outcome,[12],inactive
same,outcome,[13],inactive
same,outcome,[14],inactive
same,outcome,[15],inactive
CC(=O)S[C@@H]1CC2=CC(=O)CC[C@]2(C)[C@H]2CC[C@@]3(C)[C@@H](CC[C@@]34CCC(=O)O4)[C@H]12,AC50,[1],50 µM (active)
same,outcome,[2],inactive
same,AC50,[3],67.5 µM (active)
same,AC50,[4],76.1 µM (active)
same,outcome,"MYC, MYC (gene 4609)",inactive
same,outcome,[5],inactive
same,outcome,[6],inactive
same,AC50,[7],55.5 µM (active)
same,AC50,[8],50 µM (active)
same,outcome,[9],inactive
same,outcome,[10],inactive
same,outcome,[11],inactive
same,AC50,[12],50.4 µM (active)
same,AC50,[13],50 µM (active)
same,outcome,[14],inactive
same,outcome,[15],inactive
N#CSCSc1nc2ccccc2s1,outcome,[1],inactive
same,outcome,[2],inactive
same,AC50,[3],69.3 µM (active)
same,outcome,[4],inactive
same,outcome,"MYC, MYC (gene 4609)",inactive
same,outcome,[5],inactive
same,outcome,[16],inactive
same,outcome,[6],inactive
same,AC50,[7],76.7 µM (active)
same,AC50,[8],32.9 µM (active)
same,outcome,[9],inactive
same,outcome,[10],inactive
same,outcome,[11],inactive
same,AC50,[12],95.8 µM (active)
same,outcome,[13],inactive
same,outcome,[14],inactive
same,outcome,[15],inactive
CSC(=O)c1cccc2nnsc12,outcome,[1],inactive
same,outcome,[2],inactive
same,outcome,[3],inactive
same,outcome,[4],inactive
same,outcome,"MYC, MYC (gene 4609)",inactive
same,outcome,[5],inactive
same,outcome,[6],inactive
same,outcome,[7],inactive
same,outcome,[8],inactive
same,outcome,[9],inactive
same,outcome,[10],inactive
same,outcome,[11],inactive
same,outcome,[12],inactive
same,outcome,[13],inactive
same,outcome,[14],inactive
same,outcome,[15],inactive
CCCCCOC(=O)COc1cc(N2C(=O)C3=C(CCCC3)C2=O)c(F)cc1Cl,outcome,[1],inactive
same,outcome,[2],inactive
same,outcome,[3],inactive
same,outcome,[4],inactive
same,outcome,"MYC, MYC (gene 4609)",inactive
same,outcome,[5],inactive
same,outcome,[6],inactive
same,outcome,[7],inactive
same,outcome,[8],inactive
same,outcome,[9],inactive
same,outcome,[10],inactive
same,outcome,[11],inactive
same,outcome,[12],inactive
same,outcome,[13],inactive
same,outcome,[14],inactive
same,outcome,[15],inactive
C=CCOC(Cn1ccnc1)c1ccc(Cl)cc1Cl (stereo not drawn),AC50,[1],33 µM (active)
same,AC50,[2],13.7 µM (active)
same,AC50,[3],20.5 µM (active)
same,AC50,[4],34.4 µM (active)
same,AC50,"MYC, MYC (gene 4609)",36 µM (active)
same,AC50,[5],75.2 µM (active)
same,outcome,[6],inactive
same,AC50,[7],31.3 µM (active)
same,AC50,[8],29 µM (active)
same,AC50,[9],50 µM (active)
same,outcome,[10],inactive
same,outcome,[11],inactive
same,AC50,[12],35 µM (active)
same,AC50,[13],36.4 µM (active)
same,AC50,[14],50 µM (active)
same,outcome,[15],inactive
